Several values for one entry are separate records, joined by “and”; a condition that tells them apart may be missing. Equal values may be shown once. Records with an inconclusive call do not appear. Where a call stands in place of a potency, no number is given. Activity calls are given as the source filed them. Unless noted, the call rests on the fitted dose curve; in most records, active means well fitted curve in the direction sought with a large enough effect; inconclusive means small, poorly fitted or top-dose-only effect, or another doubt; inactive means no such curve, though single readings can be large; an effect the other way counts as inactive or inconclusive.
How the values were obtained:
[1] = Primary qHTS for small molecule stabilizers of the endoplasmic reticulum resident proteome: Secreted ER Calcium Modulated Protein (SERCaMP) assay (AID 1508630)
How it was run: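 GLuc-SERCaMP-expressing SH-SY5Y cells, pretreated 16 h with compound, are challenged with thapsigargin to empty ER calcium stores; after 4 h, coelenterazine is added directly to the medium and luminescence is imaged.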

[2] = target: Cytochrome P450 2D6 (Homo sapiens) (UniProt P10635); assay: Cytochrome P450 family 2 subfamily D member 6 (CYP2D6) small molecule antagonists: luciferase biochemical (cell-free) qHTS assay (AID 1645840; active means well fitted curve in the direction sought with a large enough effect in the repeat runs; an effect the other way counts as inactive or inconclusive; further: nearly all actives have a fitted effect of over 55% in size; further: potency means the concentration at half of the fitted maximal effect)
How it was run: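 P450-Glo luminescent screen: recombinant CYP2D6 enzyme–proluciferin substrate mix preincubated with compound 10 min at room temperature, then NADPH regeneration added for 1 h at room temperature. Detection reagent added for 20 min; luciferin light read as relative luminescence units.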

[3] = target: Cytochrome P450 2C9 (Homo sapiens) (UniProt P11712); assay: Cytochrome P450 family 2 subfamily C member 9 (CYP2C9) small molecule antagonists: luciferase biochemical (cell-free) qHTS assay (AID 1645842; active means well fitted curve in the direction sought with a large enough effect in the repeat runs; an effect the other way counts as inactive or inconclusive; further: nearly all actives have a fitted effect of over 55% in size; further: potency means the concentration at half of the fitted maximal effect)
How it was run: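 Luminescence, after 20 min with luciferin detection reagent, reflected CYP2C9 turnover during a 1 h NADPH-driven reaction at 37C. Enzyme-substrate mix contained 0.4% bovine serum albumin and was preincubated with compound 10 min at room temperature.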

[4] = Cytotoxicity counterscreen for inhibitors of SARS-CoV-2 cell entry (AID 1645845; calls by dose curve; further: nearly all actives have a fitted effect of over 50% in size; further: potency means the concentration at half of the fitted maximal effect)
How it was run: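 HEK293-ACE2 cells (Expi293F stably expressing human ACE2) seeded overnight, then compound for 1 h plus 48 h at 37C. Viability as ATP content by luminescence; normalized to wells with cells and media-only wells.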

[5] = Primary qHTS to identify inhibitors of SARS-CoV-2 cell entry (AID 1645846; calls by dose curve; further: nearly all actives have a fitted effect of over 45% in size; further: potency means the concentration at half of the fitted maximal effect); details: activity change, negative = inhibition: at 57.1 µM (top of the series) unless noted
How it was run: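 Inhibition of spike-mediated entry was scored in human ACE2-transfected Expi293F cells. Particles were MLV-pseudotyped with Wuhan-Hu-1 S carrying a 19-aa C-terminal deletion; signal was luciferase after two days, scaled between spike PP and fusion-protein-free PP.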

[6] = Primary qHTS for inhibitors of nuclear receptor binding SET domain protein 2 (NSD2) in an isogenic RCH-ACV NSD2 p.E1099K mutant (9B) (AID 1645876); further: nearly all actives have a fitted effect of over 70% in size; further: potency means the concentration at half of the fitted maximal effect
[7] = Primary qHTS for inhibitors of nuclear receptor binding SET domain protein 2 (NSD2) in an RCH-ACV wild type WT cells (2C) (AID 1645877); further: nearly all actives have a fitted effect of over 70% in size; further: potency means the concentration at half of the fitted maximal effect
Papain (Carica papaya) = Papain (Carica papaya) (UniProt P00784); assay: Primary qHTS assay for inhibitors of the protease papain (AID 1645873);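 further: papain turnover of Z-FR-AMC read as the AMC fluorescence gain over 10 min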
[8] = target: Rap guanine nucleotide exchange factor 3 (Homo sapiens) (UniProt O95398); assay: Confirmatory qHTS for antagonist of cAMP-regulated guanine nucleotide exchange factor 3 (EPAC1) (AID 1645880); further: nearly all actives have a fitted effect of over 55% in size
How it was run: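 Nucleotide exchange uses 100 nM EPAC1, 250 nM RAP1B-BODIPY-GDP and 50 uM GDP, with compounds in a concentration-titration series. After 5 min at room temperature, fluorescence (480 nm ex/540 nm em) is read every 5 min for 30 min. Data are normalized to control ATA and DMSO.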

[9] = target: Rap guanine nucleotide exchange factor 3 (Homo sapiens) (UniProt O95398); assay: Confirmatory qHTS for agonist of cAMP-regulated guanine nucleotide exchange factor 3 (EPAC1) (AID 1645881);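 further: EPAC1 catalysed release of BODIPY-GDP from Rap1B seen as fluorescence loss; nearly all actives have a fitted effect of over 75% in size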
[10] = target: Rap guanine nucleotide exchange factor 4 (Homo sapiens) (UniProt Q8WZA2); assay: Confirmatory qHTS for agonist of cAMP-regulated guanine nucleotide exchange factor 4 (EPAC2) (AID 1645884);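 further: nucleotide exchange releases bodipy-GDP from Rap1 and this lowers its fluorescence; nearly all actives have a fitted effect of over 65% in size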
[11] = target: Rap guanine nucleotide exchange factor 4 (Homo sapiens) (UniProt Q8WZA2); assay: Confirmatory qHTS for antagonist of cAMP-regulated guanine nucleotide exchange factor 4 (EPAC2) (AID 1645885); further: nearly all actives have a fitted effect of over 25% in size

Chain of Cytochrome P450 2C9 (Homo sapiens) (P11712 whole entry, looked up): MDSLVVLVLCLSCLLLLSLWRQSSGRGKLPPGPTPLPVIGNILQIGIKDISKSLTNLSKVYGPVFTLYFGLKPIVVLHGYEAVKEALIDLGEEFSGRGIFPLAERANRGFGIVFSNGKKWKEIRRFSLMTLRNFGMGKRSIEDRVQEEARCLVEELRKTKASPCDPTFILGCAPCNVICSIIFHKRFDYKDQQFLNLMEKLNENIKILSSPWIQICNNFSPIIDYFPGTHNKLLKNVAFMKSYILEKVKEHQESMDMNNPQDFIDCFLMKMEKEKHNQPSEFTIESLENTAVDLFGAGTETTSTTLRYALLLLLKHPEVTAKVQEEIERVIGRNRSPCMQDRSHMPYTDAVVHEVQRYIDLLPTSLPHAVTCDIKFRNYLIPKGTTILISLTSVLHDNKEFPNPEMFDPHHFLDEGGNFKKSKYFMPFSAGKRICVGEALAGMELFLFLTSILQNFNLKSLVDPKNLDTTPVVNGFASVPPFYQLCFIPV
Chain of Cytochrome P450 2D6 (Homo sapiens) (P10635 whole entry, looked up): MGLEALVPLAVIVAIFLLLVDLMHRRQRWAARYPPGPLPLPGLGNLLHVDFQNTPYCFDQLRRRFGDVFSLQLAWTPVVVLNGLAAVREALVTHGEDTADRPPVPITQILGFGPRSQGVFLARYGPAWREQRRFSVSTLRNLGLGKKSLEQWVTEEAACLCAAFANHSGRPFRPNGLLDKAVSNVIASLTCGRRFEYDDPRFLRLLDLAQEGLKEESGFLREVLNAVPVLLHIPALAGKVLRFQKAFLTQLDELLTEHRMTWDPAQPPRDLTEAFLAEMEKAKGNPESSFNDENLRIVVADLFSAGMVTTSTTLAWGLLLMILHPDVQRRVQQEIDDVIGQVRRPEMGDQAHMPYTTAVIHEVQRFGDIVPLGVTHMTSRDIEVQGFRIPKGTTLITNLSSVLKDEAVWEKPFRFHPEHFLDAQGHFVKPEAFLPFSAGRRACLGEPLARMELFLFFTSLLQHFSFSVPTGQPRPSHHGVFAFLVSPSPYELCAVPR
Chain of Rap guanine nucleotide exchange factor 3 (Homo sapiens) (O95398 whole entry, looked up): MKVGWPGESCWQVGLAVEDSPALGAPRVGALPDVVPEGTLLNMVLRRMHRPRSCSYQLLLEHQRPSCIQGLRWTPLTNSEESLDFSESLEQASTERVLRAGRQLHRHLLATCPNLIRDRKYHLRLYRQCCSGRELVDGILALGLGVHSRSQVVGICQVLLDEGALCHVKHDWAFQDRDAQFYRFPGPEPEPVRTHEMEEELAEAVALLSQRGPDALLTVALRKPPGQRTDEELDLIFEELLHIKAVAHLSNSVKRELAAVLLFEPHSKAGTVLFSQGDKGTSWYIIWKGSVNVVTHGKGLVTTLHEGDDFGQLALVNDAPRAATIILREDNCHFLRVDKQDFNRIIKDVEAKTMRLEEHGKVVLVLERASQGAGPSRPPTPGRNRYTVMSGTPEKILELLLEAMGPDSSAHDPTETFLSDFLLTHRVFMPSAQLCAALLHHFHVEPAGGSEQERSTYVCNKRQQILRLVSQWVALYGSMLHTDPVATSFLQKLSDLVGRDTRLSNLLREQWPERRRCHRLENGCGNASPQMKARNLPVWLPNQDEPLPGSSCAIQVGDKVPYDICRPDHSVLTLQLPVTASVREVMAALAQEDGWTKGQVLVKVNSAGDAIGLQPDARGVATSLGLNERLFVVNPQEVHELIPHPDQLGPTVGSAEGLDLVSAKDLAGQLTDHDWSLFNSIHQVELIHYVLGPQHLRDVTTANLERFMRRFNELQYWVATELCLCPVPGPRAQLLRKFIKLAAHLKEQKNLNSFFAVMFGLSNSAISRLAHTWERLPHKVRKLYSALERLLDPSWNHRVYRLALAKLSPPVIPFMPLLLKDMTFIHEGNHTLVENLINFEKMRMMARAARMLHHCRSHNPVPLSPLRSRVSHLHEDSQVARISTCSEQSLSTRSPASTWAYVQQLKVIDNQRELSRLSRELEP
Chain of Rap guanine nucleotide exchange factor 4 (Homo sapiens) (Q8WZA2 whole entry, looked up): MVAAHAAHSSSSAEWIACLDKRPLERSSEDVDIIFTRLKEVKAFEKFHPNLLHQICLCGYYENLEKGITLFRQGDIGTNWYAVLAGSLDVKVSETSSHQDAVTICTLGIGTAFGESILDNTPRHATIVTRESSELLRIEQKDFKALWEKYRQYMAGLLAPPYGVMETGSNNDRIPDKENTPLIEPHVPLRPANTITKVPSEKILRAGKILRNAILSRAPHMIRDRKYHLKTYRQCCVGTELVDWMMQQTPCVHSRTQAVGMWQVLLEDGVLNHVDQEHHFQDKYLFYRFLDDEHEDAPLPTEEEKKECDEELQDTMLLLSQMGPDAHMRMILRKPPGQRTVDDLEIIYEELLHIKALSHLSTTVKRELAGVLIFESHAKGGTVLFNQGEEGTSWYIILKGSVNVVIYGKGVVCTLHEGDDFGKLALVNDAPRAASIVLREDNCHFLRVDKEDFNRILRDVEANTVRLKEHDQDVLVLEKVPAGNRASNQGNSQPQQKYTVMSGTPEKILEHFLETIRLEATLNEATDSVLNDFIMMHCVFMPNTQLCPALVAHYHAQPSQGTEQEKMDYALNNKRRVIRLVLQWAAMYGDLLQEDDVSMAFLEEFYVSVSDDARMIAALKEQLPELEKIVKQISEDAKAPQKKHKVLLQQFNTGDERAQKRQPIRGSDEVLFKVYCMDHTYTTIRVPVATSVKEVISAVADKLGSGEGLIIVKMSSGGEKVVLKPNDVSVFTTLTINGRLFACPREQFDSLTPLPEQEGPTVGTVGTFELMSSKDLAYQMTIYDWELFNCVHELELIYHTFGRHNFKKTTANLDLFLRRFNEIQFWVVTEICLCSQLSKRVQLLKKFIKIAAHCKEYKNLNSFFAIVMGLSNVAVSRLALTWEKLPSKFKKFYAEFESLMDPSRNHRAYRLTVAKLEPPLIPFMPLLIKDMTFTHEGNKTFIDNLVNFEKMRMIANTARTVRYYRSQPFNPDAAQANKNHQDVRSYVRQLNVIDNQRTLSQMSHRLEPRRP
Chain of Papain (Carica papaya) (P00784 whole entry, looked up): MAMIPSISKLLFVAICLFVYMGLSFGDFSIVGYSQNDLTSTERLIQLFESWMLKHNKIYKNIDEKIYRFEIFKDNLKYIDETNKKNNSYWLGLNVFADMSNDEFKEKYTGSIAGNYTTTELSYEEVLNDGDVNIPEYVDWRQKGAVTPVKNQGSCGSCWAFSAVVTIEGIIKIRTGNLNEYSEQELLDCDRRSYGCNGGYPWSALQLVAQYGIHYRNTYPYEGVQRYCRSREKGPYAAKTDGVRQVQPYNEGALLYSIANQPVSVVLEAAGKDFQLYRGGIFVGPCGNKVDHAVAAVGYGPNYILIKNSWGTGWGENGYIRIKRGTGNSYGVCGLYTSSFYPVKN

CCN1CCN(C(=O)Cc2ccc(Nc3ncc(F)c(Nc4ccc(C(=O)Nc5ccccc5Cl)cc4)n3)cc2)CC1
Potency [1]: inactive
Potency [2]: inactive
Potency [3]: 1.9 µM (active)
Potency [4]: 22.4 µM (active)
Potency [5]: 8.91 µM (active)
Potency [6]: 2.31 µM (active) and 2.63 µM (active)
Potency [7]: 2.31 µM (active) and 2.35 µM (active)

CC1=NN=C(c2ccc(N)cc2)c2cc3c(cc2C1)OCO3
Potency [1]: inactive
Potency [2]: 19 µM (active)
Potency [3]: 7.56 µM (active)
Potency (Papain (Carica papaya)): inactive
outcome [8]: inactive
outcome [9]: inactive
outcome [10]: inactive
Potency [11]: inactive

Cc1cc(O)ccc1Cl
Potency [1]: inactive
Potency [2]: inactive
Potency [3]: inactive
Potency [5]: inactive
Potency [6]: inactive
Potency [7]: inactive

CC(=O)N(C)c1cccc(-c2ccnc3c(C(=O)c4cccs4)cnn23)c1
Potency [1]: inactive
Potency [2]: inactive
Potency [3]: inactive
Potency [6]: inactive

O=c1[nH]c2ccc(Cl)cc2c(N[C@@H]2CN3CCC2CC3)c1-c1nc2ccccc2[nH]1
Potency [1]: inactive
Potency [2]: 1.69 µM (active) and 2.39 µM (active)
Potency [3]: 10.7 µM (active) and 8.49 µM (active)
activity change, negative = inhibition [5]: -97.1%
Potency [6]: 64.9 nM (active) and 83.3 nM (active)
Potency [7]: 51.5 nM (active) and 83.3 nM (active)

CC1=C(O)C(=O)C=C2C1=CC=C1[C@@]2(C)CC[C@@]2(C)[C@@H]3C[C@](C)(C(=O)O)CC[C@]3(C)CC[C@]12C
Potency [1]: inactive
Potency [3]: 12 µM (active)
Potency [5]: 14.1 µM (active)
Potency [6]: 1.48 µM (active)
Potency [7]: 1.66 µM (active)

O=C(Nc1ccccc1-c1ccc(Cl)cc1)c1cccnc1Cl
Potency [1]: inactive
Potency [2]: 22.4 µM (active)
Potency [3]: inactive
Potency [6]: inactive

CCCCCCCCc1ccc(O)cc1
Potency [1]: inactive
Potency [2]: 31 µM (active)
Potency [3]: 30.1 µM (active)
Potency [6]: 6.18 µM (active)

Nc1ccc(Sc2ccc(N)cc2)cc1
Potency [1]: inactive
Potency [2]: 24.5 µM (active)
Potency [3]: 0.92 µM (active)
Potency [7]: 34.4 µM (active)

COC(=O)c1cncn1C(C)c1ccccc1 (stereo unspecified)
Potency [1]: inactive
Potency [2]: 7.76 µM (active)
Potency [3]: 11 µM (active)
Potency [4]: inactive
Potency [5]: inactive
Potency [6]: inactive
Potency [7]: inactive

CCOC(=O)Nc1ccc(NCc2ccc(F)cc2)cc1N
Potency [1]: inactive
Potency [2]: 19 µM (active)
Potency [3]: 9.52 µM (active)
Potency [4]: inactive
activity change, negative = inhibition [5]: 2.18%
Potency [7]: inactive
